Compounds with a hit are over-represented: about 8.1% of the library has one in this group of screens.
ELG1 DNA repair: blocks ELG1-dependent DNA repair in HEK293T cells | HEK293T ELG1-luciferase reporter, luminescence, 16 h; DNA damage induced by 5-fluorouridine | Potency, µM (highest dose often 46.1 µM), for inactives: top-dose activity change, negative = inhibition, usual class: inhibitors | 330,000 tested, 2.3% active | AID 504467; note: % is set by controls: 0 for no effect and ±100 for the full control effect; nearly all actives have a fitted effect of over 55% in size
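Luminescence from the luciferase reporter, measured 30 min after ONE-Glo reagent at room temperature, was the read-out. Beforehand, 2,000 cells per well were exposed for 16 hr at 37 °C to 5-fluorouridine together with compound or vehicle.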
KB-V1 cytotox: kills drug-selected multidrug resistant KB-V1 cells; KB-V1 MDR cells viability, CellTiter-Glo, 72 h; Potency, µM (titrated, usually from 46.1 µM), usual class: cytotoxic; 400,000 tested, 3.4% active; AID 1347076; note: % is set by controls: 0 for no effect and ±100 for the full control effect; nearly all actives have a fitted effect of over 60% in size
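Readout: CellTiter-Glo luminescence, 10 min after addition. Cells: KB-V1 MDR subline, 72 h at 37 degrees C with compound. Analysis: corrected, normalized data fitted to concentration-effect curves.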
KB-3-1 cytotox: KB-3-1 parental cell cytotoxicity; KB-3-1 viability, CellTiter-Glo ATP luminescence, 72 h; Potency, µM (top dose mostly 46.1 µM), most hits filed as cytotoxic; 400,000 tested, 1.4% active; AID 1347075; note: % is set by controls: 0 for no effect and ±100 for the full control effect; nearly all actives have a fitted effect of over 60% in size
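Screening of KB-3-1 cells (DMEM, 10% FBS, phenol-red free) ran from lowest to highest compound concentration; after 72 h at 37 °C viability was read luminescently and curves fitted.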
MCF10A rerep: inducers of DNA re-replication in MCF 10A breast cells; MCF 10A DNA re-replication, Hoechst nuclear intensity, 48 h; 350,000 tested, 2.9% active; Potency, µM (highest dose often 46.1 µM), without a hit: at the highest dose activity, positive = re-replication, most hits filed as activators; note: % of control where 0% means no effect; nearly all actives have a fitted effect of over 50% in size
SW480 rerep: induces DNA re-replication in SW480 colon adenocarcinoma cells. Potency, µM (doses to about 46.1 µM), without a hit: top-dose re-replication activation, usual class: activators. SW480 DNA re-replication, Hoechst DNA content imaging, 48 h. 340,000 tested, 1.8% active; note: % of control where 0% means no effect; nearly all actives have a fitted effect of over 55% in size
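Hoechst fluorescence of nuclei (405 nm excitation, 500-530 nm emission) measured by plate-scanning imager after 48 hr compound exposure at 37 C; re-replication scored as increased number of nuclei with elevated intensity.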
An asterisk follows results filed as active; i = inactive; u = inconclusive; x = no result shown. Calls come from the whole dose curve; as a rule, active = well fitted curve in the direction sought with a large enough effect; inconclusive = small, poorly fitted or top-dose-only effect, or another doubt; inactive = no such curve, though single readings can be large; an effect the other way counts as inactive or inconclusive. Potency is the fitted concentration of half-maximal effect.

SMILES	ELG1 DNA repair	KB-V1 cytotox	KB-3-1 cytotox	MCF10A rerep	SW480 rerep
COCCNC(=O)C(C#N)c1nc2ccccc2nc1N1CCCCCC1 (stereo not given)	u	4.1µM*	i	u	-210%
O=C(NCc1ccco1)c1cccc2c1C(=O)c1ccc(N3CCC(Cc4ccccc4)CC3)cc1S2(=O)=O	u	i	i	u	u
CC(=O)N1CCN(Cc2nc3cc(NC(=O)c4cccc(Br)c4)ccc3n2C)CC1	8.2µM*	i	i	0%	-22%
CCOc1ccc(S(=O)(=O)N2CCN(c3cccc(C(F)(F)F)c3)CC2)cc1OCC	x	i	i	x	x
CCOC(=O)C1CCN(C(=O)CCc2c(C)nc3cc(-c4ccccc4)nn3c2C)CC1	0%	i	i	u	-5%
Cc1cc(NC(=O)c2ccc(S(=O)(=O)N(C)C)cc2)no1	u	i	i	-4%	-5%
O=C(NCCc1csc(-c2cccc(F)c2)n1)c1ccccc1C(F)(F)F	x	i	i	x	x
Cn1c(=O)c2c(nc(NCC3CCCC(CN)C3)n2Cc2ccc(Cl)cc2Cl)n(C)c1=O (stereo not given)	-17%	u	u	u	4.1µM*
CCc1ccc(CNC(=O)C2CCN(C(=O)c3ccc(-n4ccc5ccccc54)s3)CC2)cc1	x	i	i	x	x
Cc1ccc(C(=O)N2CCCN(c3nc4cc5c(cc4cc3C#N)OCO5)CC2)cc1	u	23µM*	u	8.2µM*	13µM*
CN(CC(=O)Nc1ccccc1Br)C(=O)c1cccc(S(=O)(=O)N2CCc3ccccc32)c1	x	18µM*	i	u	5%
CCOC(=O)C1CCN(C(=O)c2ccc3c(c2)NC(=O)/C(=C\c2cccc(C)c2)S3)CC1	15µM*	i	i	u	-9%
O=C(c1ccc(N2CCCC2=O)cc1)N1CCN(c2ccccc2O)CC1	18µM*	i	i	4%	6%
Cc1ccc(Cn2c(=N)c(C(=O)NCCN3CCOCC3)cc3c(=O)n4ccccc4nc32)cc1	24%	i	i	0.58µM*	u
CC(NC(=O)c1ccc(CS(C)(=O)=O)cc1)c1cccc2ccccc12 (stereo not given)	-2%	i	i	19%	1%
OC[C@@H]1CN(Cc2ccc(Cl)cc2)C[C@H](n2cnc3c(Nc4ccccc4)ncnc32)O1	x	i	i	x	x
COc1cc(NC(=O)c2cc3ccccc3cc2OC)ccc1NC(=O)c1cccs1	15µM*	i	u	u	u
O=C(/C=C/Nc1ccc([N+](=O)[O-])cc1Br)c1cccc2ccccc12	u	i	23µM*	2%	u
O=C(CCl)N(c1ccccc1)c1c[nH]c2ccccc12	21µM*	16µM*	16µM*	15µM*	u
COc1cccc(-n2nnnc2SCC(=O)NC2CCCCC2)c1	10%	i	i	9%	2%
Cc1cccc(N2CCN(C(=S)c3ccc(-c4ccccc4[N+](=O)[O-])o3)CC2)c1	-25%	u	16µM*	u	u
COc1ccc(NS(=O)(=O)c2cccc(NC(=O)CCC(=O)c3cccs3)c2)cc1	-14%	i	i	20%	-5%
Cc1ccccc1C(=O)Nc1cc(-c2ccc(Cl)cc2)nn1-c1ccccc1	x	i	i	x	x
c1ccc(-c2csc(CN3CCCCC3)n2)cc1	x	i	i	1%	2%
CCCN1C(=S)c2ccccc2C1c1ccccc1 (stereo not given)	u	u	i	0%	-1%
SMILES	ELG1 DNA repair	KB-V1 cytotox	KB-3-1 cytotox	MCF10A rerep	SW480 rerep
Cc1ccc(NC(=S)N/N=C/c2c(Cl)cccc2Cl)c(C)c1	u	1.2µM*	0.58µM*	1.5µM*	1.3µM*
Cc1c(Br)c([N+](=O)[O-])nn1CCCC(=O)Nc1sc2c(c1C(N)=O)CCC(C)C2 (stereo not given)	u	8.2µM*	u	-25%	-54%
COc1ccc(C(C(=O)NCc2ccccc2)N(Cc2ccco2)C(=O)c2snc(C(N)=O)c2N)cc1 (stereo not given)	21µM*	u	i	2%	0%
Cc1ccc(S(=O)(=O)c2nnn3c2nc(N2CCN(c4ccccc4F)CC2)c2ccccc23)cc1C	x	i	i	x	x
Cc1cn(C2CCCCO2)c(=O)[nH]c1=O (stereo not given)	x	i	i	-1%	1%
O=C(N/N=C/c1cc(Br)cc(Br)c1O)c1cccc(S(=O)(=O)N2CCOCC2)c1	u	i	u	-2%	0.65µM*
Nc1nc(COC(=O)CCC(=O)c2ccccc2)nc(Nc2ccccc2)n1	u	i	i	13%	-46%
O=C(N/N=C/C(Br)=C\c1ccccc1)c1n[nH]c2c1CCC2	u	u	i	u	0.52µM*
Cc1nn(C)c2ncc(C(N)=O)c(Oc3cccnc3)c12	4%	i	i	1%	-1%
COC(C[C@@H]1O[C@@H]1[C@H](O)[C@@H](C)OCc1ccccc1)OC	16%	u	i	5%	-16%
Cn1c2cc(S(C)=O)sc2c2cnn(Cc3cccc(O)c3)c(=O)c21 (stereo not given)	x	i	i	x	x
CC1(C)CC(=O)C(N=Nc2c(Cl)cc(Cl)cc2Cl)=C(O)C1	u	i	i	1%	2%
O=C(C#Cc1ccccc1)Nc1ccc(F)cc1	u	i	u	0%	u
CCOC(=O)C1CCCN(C(=O)CNC(=O)c2ccc(Br)o2)C1 (stereo not given)	17%	i	i	-1%	u
CCN1C(Br)=CCc2ccccc21	x	u	i	x	x
O=C(NCc1ccccc1)c1cc(C2CCCN(C(=O)CCCc3ccccc3)C2)on1 (stereo not given)	x	i	i	x	x
Cc1ccc(-c2nnc(N3CCN(C(=O)COc4ccccc4)CC3)c3ccccc23)cc1	21µM*	2.6µM*	18µM*	u	15%
Cc1ccc(NC(=O)Cn2cc(C=O)c3ccccc32)cc1	-14%	i	i	29%	15µM*
COc1ccc(OC)c(Nc2nc(N)nc(CCl)n2)c1	u	u	i	29µM*	2.6µM*
COc1cc(NC(=O)c2cccc(C)c2)ccc1NC(=O)c1cc2ccccc2o1	19%	i	i	2.6µM*	15%
O=C(O)COc1ccc2occ(C(=O)c3ccccc3)c2c1	12%	i	i	-3%	-8%

Screens: PubChem, National Center for Advancing Translational Sciences (NCATS)
